Laboratory results taken from the supplement of paper PMC11732987, “Enantioselective OTUD7B fragment discovery through chemoproteomics screening and high-throughput optimisation” (Communications Chemistry, 2025).

Experiments:
Assay in all cases: log2 ratio of Biotin-Ahx-Ub-VS probe labelling (fragment/DMSO); higher = less target engagement (more negative = stronger competition), active = hit call of the paper (q ≤ 0.05, log2 ratio ≤ -1)
Conditions in all cases: compound concentration: 200 uM; treatment time: 3 h
USP42 = biological target: T1, USP42 (UniProt Q9H9J4)
T1 sequence (whole entry): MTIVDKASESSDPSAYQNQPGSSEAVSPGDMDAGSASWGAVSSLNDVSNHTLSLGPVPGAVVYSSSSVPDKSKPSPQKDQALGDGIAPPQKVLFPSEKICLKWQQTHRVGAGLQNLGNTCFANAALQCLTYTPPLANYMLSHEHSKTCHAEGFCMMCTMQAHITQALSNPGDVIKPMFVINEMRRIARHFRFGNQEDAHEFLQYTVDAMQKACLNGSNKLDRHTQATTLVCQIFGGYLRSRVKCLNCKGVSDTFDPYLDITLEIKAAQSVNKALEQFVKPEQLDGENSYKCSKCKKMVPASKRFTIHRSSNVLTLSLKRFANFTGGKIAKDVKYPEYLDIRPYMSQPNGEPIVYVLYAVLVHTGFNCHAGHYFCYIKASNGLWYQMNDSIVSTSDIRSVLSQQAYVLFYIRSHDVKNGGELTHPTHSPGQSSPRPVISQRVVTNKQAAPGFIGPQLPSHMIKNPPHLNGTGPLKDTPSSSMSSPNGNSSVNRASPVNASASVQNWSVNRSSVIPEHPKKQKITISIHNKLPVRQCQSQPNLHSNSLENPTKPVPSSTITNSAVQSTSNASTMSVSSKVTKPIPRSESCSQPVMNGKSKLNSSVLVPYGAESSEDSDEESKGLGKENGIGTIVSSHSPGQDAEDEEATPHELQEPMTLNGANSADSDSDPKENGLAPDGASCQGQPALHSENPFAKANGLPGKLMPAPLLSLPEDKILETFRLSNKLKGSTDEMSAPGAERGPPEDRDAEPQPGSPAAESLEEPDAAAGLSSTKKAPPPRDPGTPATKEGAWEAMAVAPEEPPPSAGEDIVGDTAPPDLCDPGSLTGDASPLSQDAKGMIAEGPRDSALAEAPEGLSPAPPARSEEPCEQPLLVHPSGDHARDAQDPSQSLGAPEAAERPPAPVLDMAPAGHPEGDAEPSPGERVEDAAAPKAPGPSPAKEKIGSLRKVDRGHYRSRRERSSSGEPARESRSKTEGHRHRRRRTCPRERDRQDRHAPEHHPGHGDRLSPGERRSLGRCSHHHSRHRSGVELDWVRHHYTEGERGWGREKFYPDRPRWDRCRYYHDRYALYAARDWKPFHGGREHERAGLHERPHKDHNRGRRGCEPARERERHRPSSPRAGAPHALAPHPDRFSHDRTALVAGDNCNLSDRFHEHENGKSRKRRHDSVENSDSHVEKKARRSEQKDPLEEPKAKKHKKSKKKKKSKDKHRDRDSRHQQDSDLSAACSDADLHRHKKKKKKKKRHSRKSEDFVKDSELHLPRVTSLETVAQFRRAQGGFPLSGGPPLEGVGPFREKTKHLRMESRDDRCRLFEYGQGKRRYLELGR
How it was run: (§1)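 HEK293T lysate (495 µg per sample, in Tris/CHAPS/IGEPAL buffer with protease inhibitors) was exposed in triplicate for 3 h to fragment at 200 µM or to vehicle, then to Biotin-Ahx-Ub-VS at 0.5 µM final for 1 h. Labelled DUBs were enriched on NeutrAvidin, digested with LysC and trypsin, and analysed by diaPASEF LC-MS/MS. Spectronaut label-free quantities were normalised to the global median, and values are average log2 ratios of fragment over vehicle from an unpaired t-test. Only proteins with ≥2 unique peptides were used.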

USP46 = USP46 (UniProt P62068)
USP46, sequence (P62068 whole entry): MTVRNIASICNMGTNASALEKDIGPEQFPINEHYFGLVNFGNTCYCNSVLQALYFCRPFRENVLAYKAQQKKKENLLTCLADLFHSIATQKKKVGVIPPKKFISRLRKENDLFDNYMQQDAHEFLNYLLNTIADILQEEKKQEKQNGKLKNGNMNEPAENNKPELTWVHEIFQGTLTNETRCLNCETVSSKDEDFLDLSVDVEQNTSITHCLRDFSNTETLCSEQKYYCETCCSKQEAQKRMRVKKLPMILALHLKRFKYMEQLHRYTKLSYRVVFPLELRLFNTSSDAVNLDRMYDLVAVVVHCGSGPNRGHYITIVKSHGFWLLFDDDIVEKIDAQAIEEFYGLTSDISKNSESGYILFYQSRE
How it was run: as §1

USP47 = biological target: T2, USP47 (UniProt Q96K76)
T2 sequence (whole entry): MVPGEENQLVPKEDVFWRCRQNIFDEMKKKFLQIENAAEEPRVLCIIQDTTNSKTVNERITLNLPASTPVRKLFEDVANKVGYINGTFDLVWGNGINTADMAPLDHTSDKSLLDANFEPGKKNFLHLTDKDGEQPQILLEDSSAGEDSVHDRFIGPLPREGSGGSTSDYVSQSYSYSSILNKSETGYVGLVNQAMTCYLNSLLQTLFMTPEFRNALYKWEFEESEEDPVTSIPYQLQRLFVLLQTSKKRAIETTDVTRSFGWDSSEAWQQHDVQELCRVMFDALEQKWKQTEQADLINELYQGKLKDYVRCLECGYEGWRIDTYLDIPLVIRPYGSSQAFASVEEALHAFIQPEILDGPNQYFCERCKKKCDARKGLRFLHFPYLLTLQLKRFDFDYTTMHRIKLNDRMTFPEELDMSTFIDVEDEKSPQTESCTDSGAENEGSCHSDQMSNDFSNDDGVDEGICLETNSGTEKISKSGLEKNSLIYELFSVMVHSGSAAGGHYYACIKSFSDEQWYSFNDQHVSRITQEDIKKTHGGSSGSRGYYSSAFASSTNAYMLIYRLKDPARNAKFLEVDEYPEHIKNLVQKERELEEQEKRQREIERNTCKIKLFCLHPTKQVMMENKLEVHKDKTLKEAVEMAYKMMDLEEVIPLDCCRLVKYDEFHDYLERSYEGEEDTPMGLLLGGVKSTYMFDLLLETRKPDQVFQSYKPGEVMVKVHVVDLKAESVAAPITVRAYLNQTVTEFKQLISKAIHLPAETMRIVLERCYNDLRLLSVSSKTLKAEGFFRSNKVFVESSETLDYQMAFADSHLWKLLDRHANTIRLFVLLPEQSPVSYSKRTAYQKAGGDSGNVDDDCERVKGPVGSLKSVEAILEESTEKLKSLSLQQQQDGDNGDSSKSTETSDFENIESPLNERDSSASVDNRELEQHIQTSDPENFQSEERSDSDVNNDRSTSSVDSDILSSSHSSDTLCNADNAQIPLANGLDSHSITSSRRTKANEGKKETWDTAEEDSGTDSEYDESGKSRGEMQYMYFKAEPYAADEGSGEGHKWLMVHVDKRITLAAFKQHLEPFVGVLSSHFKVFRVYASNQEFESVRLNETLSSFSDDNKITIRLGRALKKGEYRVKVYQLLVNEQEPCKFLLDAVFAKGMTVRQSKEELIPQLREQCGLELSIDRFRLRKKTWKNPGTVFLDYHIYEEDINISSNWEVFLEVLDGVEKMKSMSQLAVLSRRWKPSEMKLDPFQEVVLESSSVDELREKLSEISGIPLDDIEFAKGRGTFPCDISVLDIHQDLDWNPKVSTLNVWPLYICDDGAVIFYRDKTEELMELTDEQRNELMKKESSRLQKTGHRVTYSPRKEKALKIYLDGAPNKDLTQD
How it was run: as §1

USP48 = biological target: T3, USP48 (UniProt Q86UV5)
T3 sequence (whole entry): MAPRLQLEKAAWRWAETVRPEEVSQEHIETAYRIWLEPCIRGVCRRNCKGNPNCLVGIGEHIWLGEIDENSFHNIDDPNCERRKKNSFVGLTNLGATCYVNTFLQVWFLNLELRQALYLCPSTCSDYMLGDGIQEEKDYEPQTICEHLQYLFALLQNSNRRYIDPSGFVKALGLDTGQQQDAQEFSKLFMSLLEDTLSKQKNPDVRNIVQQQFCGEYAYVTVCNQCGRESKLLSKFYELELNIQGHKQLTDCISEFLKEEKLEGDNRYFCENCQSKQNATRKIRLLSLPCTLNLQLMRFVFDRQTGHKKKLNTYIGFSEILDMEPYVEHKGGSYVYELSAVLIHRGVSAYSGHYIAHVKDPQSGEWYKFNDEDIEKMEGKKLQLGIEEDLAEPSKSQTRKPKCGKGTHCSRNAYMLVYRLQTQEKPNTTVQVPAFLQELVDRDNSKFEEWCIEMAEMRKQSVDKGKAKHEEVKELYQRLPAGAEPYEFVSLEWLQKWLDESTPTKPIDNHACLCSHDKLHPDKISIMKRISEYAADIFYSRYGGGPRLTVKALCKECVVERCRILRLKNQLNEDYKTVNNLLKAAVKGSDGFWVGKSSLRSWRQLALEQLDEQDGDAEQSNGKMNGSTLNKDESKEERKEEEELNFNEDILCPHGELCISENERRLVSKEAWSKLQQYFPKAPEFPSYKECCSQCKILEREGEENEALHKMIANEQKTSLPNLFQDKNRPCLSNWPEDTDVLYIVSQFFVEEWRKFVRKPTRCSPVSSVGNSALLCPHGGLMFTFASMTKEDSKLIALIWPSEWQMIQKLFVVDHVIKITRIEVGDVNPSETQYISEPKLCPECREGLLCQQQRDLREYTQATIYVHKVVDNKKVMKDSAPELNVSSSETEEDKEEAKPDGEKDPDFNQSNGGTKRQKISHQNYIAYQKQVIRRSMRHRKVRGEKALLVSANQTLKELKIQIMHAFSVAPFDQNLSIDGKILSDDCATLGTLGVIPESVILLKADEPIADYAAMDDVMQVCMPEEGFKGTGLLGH
How it was run: as §1

USP5 = biological target: T4, USP5 (UniProt P45974)
T4 sequence (whole entry): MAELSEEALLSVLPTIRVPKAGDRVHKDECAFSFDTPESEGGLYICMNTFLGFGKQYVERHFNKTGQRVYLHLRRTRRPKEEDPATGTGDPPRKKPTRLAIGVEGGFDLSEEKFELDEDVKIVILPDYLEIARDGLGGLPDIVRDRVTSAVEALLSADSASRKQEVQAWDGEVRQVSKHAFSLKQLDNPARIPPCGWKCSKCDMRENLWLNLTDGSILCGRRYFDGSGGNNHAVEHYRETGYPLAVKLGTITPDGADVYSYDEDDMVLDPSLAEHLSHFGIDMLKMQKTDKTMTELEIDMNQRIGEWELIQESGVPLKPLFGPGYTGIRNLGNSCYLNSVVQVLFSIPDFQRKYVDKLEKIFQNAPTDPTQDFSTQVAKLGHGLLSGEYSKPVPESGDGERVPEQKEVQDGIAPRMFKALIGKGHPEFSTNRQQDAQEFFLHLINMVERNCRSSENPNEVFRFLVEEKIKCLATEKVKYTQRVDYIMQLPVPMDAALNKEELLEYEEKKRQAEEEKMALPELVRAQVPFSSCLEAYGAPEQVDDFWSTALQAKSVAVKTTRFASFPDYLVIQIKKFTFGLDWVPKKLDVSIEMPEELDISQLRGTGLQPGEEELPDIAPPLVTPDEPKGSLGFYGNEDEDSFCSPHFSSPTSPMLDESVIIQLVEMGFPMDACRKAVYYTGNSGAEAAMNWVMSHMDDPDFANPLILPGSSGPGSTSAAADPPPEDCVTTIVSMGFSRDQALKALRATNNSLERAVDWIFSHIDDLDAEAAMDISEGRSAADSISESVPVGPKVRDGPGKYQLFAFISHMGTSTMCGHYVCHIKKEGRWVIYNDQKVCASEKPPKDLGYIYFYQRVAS
How it was run: as §1

USP54 = USP54 (UniProt Q70EL1)
USP54, sequence (Q70EL1 whole entry): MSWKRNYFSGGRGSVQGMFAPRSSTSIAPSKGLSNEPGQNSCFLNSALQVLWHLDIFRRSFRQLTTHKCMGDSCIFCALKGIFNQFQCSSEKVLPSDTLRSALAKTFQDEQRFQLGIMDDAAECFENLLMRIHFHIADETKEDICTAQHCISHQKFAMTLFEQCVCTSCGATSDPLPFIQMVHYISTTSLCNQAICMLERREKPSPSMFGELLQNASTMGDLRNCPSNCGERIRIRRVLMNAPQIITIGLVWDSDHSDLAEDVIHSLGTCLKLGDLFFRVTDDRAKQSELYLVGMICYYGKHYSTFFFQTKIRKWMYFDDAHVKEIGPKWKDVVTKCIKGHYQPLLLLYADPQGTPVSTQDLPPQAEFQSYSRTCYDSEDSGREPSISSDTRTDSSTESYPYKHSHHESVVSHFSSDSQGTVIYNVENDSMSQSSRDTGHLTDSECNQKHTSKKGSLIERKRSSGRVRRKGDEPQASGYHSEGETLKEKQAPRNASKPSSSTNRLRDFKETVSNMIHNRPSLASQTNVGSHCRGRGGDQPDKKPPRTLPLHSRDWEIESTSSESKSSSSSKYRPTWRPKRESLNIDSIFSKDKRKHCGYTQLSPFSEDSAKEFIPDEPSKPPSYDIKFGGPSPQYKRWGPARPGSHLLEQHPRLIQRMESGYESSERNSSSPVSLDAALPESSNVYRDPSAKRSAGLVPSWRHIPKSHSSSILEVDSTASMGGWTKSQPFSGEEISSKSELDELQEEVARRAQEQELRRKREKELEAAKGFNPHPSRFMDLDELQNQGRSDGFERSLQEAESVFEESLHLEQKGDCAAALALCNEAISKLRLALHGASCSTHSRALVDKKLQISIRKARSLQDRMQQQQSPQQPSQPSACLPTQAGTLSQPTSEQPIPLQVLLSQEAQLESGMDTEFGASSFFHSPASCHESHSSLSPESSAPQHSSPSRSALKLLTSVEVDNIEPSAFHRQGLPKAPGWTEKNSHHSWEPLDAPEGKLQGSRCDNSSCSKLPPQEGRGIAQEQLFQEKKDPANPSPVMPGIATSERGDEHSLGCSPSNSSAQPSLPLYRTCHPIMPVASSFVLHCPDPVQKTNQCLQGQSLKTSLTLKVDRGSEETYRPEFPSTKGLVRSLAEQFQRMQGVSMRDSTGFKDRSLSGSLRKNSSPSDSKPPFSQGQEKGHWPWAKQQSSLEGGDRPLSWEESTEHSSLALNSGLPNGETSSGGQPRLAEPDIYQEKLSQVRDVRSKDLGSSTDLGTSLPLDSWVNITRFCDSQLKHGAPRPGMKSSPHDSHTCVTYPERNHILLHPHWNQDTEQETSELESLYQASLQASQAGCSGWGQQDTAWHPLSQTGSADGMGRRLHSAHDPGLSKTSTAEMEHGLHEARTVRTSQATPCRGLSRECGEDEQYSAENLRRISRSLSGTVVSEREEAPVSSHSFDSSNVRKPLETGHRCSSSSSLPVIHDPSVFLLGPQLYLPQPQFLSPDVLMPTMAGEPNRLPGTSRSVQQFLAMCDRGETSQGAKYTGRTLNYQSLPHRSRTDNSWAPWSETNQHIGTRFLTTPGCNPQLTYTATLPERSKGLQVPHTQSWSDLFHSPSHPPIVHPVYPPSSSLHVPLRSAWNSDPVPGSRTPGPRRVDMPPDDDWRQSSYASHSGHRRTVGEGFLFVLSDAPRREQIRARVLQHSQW
How it was run: as §1

USP7 = USP7 (UniProt Q93009)
USP7, sequence (Q93009 whole entry, looked up): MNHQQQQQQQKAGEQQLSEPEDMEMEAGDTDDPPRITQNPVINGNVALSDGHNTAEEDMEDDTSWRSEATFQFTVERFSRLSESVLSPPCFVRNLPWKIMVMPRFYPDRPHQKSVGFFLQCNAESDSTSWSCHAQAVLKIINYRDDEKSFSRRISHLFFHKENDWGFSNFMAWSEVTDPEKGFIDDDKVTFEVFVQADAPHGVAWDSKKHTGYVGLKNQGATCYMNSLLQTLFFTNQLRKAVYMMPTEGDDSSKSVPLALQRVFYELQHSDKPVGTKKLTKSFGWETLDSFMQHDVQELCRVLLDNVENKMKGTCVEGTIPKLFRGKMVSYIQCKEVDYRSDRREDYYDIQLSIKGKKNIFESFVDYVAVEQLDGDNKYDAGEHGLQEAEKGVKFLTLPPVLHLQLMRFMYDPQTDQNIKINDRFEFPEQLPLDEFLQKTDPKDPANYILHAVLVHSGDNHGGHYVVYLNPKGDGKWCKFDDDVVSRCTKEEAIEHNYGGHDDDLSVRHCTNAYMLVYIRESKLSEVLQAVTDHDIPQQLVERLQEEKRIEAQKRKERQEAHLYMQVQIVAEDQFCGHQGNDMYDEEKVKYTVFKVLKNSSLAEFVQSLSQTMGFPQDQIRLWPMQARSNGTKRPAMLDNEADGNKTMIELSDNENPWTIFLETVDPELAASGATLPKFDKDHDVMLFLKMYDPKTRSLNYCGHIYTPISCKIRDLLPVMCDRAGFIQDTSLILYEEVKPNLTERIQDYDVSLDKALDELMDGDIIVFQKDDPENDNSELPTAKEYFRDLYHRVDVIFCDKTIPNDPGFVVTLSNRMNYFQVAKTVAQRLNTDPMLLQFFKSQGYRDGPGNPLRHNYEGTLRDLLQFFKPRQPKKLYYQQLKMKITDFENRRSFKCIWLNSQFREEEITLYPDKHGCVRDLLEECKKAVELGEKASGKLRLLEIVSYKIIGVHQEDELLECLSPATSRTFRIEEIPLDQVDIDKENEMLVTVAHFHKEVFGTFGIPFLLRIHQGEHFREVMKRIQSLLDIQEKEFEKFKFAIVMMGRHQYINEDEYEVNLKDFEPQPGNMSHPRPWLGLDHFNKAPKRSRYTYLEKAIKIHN
How it was run: as §1

USP8 = biological target: T5, USP8 (UniProt P40818)
T5 sequence (whole entry): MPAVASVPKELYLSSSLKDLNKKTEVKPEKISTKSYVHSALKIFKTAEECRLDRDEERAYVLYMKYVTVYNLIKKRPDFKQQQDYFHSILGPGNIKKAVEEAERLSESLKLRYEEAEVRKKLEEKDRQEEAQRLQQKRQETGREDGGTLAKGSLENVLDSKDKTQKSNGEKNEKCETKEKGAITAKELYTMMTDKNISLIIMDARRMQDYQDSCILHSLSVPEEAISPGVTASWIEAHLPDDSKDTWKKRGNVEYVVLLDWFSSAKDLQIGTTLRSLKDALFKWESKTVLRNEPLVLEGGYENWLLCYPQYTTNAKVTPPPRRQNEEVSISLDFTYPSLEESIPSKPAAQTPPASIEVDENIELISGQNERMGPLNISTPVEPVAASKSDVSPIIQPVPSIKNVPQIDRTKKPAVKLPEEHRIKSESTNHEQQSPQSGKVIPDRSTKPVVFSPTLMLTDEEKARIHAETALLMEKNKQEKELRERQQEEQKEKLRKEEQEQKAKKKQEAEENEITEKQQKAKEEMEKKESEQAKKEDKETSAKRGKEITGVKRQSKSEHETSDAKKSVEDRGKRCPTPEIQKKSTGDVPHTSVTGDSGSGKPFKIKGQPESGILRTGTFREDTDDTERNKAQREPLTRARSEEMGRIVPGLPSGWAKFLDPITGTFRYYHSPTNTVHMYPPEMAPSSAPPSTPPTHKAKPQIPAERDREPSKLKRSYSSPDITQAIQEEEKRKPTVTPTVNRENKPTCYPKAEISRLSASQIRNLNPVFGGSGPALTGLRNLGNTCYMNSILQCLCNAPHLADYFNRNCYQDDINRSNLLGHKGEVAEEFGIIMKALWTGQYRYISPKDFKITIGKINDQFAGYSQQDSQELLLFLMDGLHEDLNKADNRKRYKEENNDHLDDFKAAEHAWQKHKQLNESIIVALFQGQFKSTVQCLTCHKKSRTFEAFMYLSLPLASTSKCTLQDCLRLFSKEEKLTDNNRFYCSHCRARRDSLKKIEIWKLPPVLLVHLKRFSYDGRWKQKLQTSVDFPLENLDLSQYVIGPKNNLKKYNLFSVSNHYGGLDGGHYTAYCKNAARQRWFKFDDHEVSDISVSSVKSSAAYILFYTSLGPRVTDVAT
How it was run: as §1

Measured: log2 ratio of Biotin-Ahx-Ub-VS probe labelling

Cc1ncc2c(n1)CCN(C(=O)CCl)C2
inactive: USP42 0.492 | USP46 -0.138 | USP47 0.296 | USP48 -0.0668 | USP5 -0.217 | USP54 -0.303 | USP7 -0.49 | USP8 -0.102
